Article PMC4336329 (PLoS ONE, 2015)
The campaign covered roughly 310,000 compounds. About 14,000 (4.5%) showed an effect of 50% or more. The effect is printed as a negative number. The entries come from a sample that favours strong results as a whole.

molecular target: human ether-à-go-go-related gene (hERG) potassium channel (human, UniProt Q12809); assay: primary screen, population patch clamp on CHO cells stably expressing hERG; higher = less effect of the substance
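Further: peak tail current of the secondary pulse compared with the same well before compound.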

Sequence of human ether-à-go-go-related gene (hERG) potassium channel (Q12809 whole entry, looked up): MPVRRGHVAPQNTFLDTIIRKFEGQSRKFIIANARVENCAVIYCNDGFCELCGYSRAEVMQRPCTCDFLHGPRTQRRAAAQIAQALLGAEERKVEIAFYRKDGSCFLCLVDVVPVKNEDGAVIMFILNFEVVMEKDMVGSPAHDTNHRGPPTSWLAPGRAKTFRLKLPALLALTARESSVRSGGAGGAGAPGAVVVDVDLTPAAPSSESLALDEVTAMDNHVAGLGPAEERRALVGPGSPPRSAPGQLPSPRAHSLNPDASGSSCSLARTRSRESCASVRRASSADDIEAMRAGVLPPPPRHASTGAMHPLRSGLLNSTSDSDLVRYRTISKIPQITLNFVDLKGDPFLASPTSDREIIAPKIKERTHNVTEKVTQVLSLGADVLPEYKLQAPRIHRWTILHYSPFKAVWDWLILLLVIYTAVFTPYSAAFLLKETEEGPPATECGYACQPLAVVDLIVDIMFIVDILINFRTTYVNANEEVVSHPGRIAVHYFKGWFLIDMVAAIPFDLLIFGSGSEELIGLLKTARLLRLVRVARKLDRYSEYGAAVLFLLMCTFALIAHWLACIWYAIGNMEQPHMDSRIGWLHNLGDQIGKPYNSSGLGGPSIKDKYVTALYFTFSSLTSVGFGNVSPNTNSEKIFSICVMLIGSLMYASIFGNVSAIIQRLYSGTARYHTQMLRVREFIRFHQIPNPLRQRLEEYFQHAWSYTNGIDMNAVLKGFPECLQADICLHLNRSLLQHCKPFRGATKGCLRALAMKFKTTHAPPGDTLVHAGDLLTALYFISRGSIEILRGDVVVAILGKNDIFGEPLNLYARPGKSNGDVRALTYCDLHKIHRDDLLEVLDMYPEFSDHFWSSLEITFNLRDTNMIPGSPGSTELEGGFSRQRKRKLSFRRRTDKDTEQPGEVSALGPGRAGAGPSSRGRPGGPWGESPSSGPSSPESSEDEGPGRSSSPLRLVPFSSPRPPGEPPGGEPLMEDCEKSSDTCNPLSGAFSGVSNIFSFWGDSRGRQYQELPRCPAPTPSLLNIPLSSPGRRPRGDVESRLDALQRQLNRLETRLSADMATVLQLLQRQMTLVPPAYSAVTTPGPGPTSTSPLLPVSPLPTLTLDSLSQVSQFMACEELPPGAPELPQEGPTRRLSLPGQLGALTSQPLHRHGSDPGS

Compared with `COc1cccc(C2(c3cccc(OC)c3)CC2C(=O)Nc2ccccc2Cl)c1` (centres unmarked), `COc1cccc(NC(=O)c2cc([N+](=O)[O-])ccc2NCc2cccnc2)c1` is lower in “hERG current change (%, negative = inhibition) at 10uM” value: 14% for the first, -44% for the second.

First: CN1C(=O)C(=Cc2ccc(-c3cccc(Cl)c3)o2)C(=O)N(C)C1=O
Second: O=C1NN(c2cccc(Br)c2)C(=O)/C1=C\c1ccc(O)cc1
The “hERG current change (%, negative = inhibition) at 10uM” value of the first is lower: 10.2% for the first, 12% for the second.

Going from `Cc1ccc(C(=O)N2CCN(c3ccc([N+](=O)[O-])c(NCc4cccnc4)c3)CC2)cc1` to `O=C(c1ccc(Cl)cc1)N1CCN(c2ccc([N+](=O)[O-])c(NCc3cccnc3)c2)CC1`, the “hERG current change (%, negative = inhibition) at 10uM” value rises from -59.4% to -50.1%.

Going from `Cc1ccc(NC(=O)c2cc([N+](=O)[O-])ccc2NCc2cccnc2)cc1Cl` to `Cc1ccc(NC(=O)c2cc([N+](=O)[O-])ccc2NCc2cccnc2)cc1`, the “hERG current change (%, negative = inhibition) at 10uM” value falls from -41.7% to -82.7%.

Compared with `Cc1ccccc1C(=O)N1CCN(c2ccc([N+](=O)[O-])c(NCc3cccnc3)c2)CC1`, `O=C(c1ccccc1F)N1CCN(c2ccc([N+](=O)[O-])c(NCc3cccnc3)c2)CC1` is lower in “hERG current change (%, negative = inhibition) at 10uM” value: -27% for the first, -45.5% for the second.

Compared with `CCS(=O)(=O)N1CCN(c2ccc([N+](=O)[O-])c(NCc3cccnc3)c2)CC1`, `CC(=O)N1CCN(c2ccc([N+](=O)[O-])c(NCc3cccnc3)c2)CC1` is higher in “hERG current change (%, negative = inhibition) at 10uM” value: -49.1% for the first, -22.3% for the second.

First: O=[N+]([O-])c1ccc(N2CCN(S(=O)(=O)c3ccc(Cl)cc3)CC2)cc1NCc1cccnc1
Second: O=C(c1ccccc1)N1CCN(c2ccc([N+](=O)[O-])c(NCc3cccnc3)c2)CC1
The “hERG current change (%, negative = inhibition) at 10uM” value of the first is higher: 2.59% for the first, -69.7% for the second.

Compared with `CC(C)(C)C(=O)N1CCN(c2ccc([N+](=O)[O-])c(NCc3cccnc3)c2)CC1`, `Cc1ccc(Cl)cc1N1CCN(C(=O)CCCn2c(=O)c3cccn3c3cccnc32)CC1` is higher in “hERG current change (%, negative = inhibition) at 10uM” value: -29.3% for the first, -15.1% for the second.

First: COc1cccc(C(=O)NCCS(=O)(=O)NCc2cccnc2)c1
Second: O=C(Nc1cccc(C(F)(F)F)c1)c1cccnc1
The “hERG current change (%, negative = inhibition) at 10uM” value of the first is higher: 8.66% for the first, -21.3% for the second.

First: COC(=O)c1ccc(NC(=O)CSc2nnc(C3CC3)n2C)cc1
Second: CCS(=O)(=O)Nc1ccc(-c2nnc(SCC(=O)c3ccc(NC(C)=O)c(OC)c3)o2)cc1
The “hERG current change (%, negative = inhibition) at 10uM” value of the first is higher: -4.59% for the first, -23.8% for the second.

First: COc1ccccc1S(=O)(=O)Cc1ccc(C(=O)NC2CC2)o1
Second: COC(=O)c1ccc(S(=O)(=O)N2CCC(c3nc4ccccc4o3)CC2)cc1
The “hERG current change (%, negative = inhibition) at 10uM” value of the first is higher: 18.5% for the first, 1.99% for the second.

Going from `CCN(CC#CCC1(O)c2ccccc2-c2ccccc21)C(C)C` to `CCCC1C(=O)Nc2ccccc2N1C(=O)c1cccc(C)c1` (centres unmarked), the “hERG current change (%, negative = inhibition) at 10uM” value rises from -9.99% to 2.13%.

Going from `O=C(COC(=O)c1ccc[nH]c1=O)NC1CCCCCC1` to `CCOC(=O)c1cccc(NC(=O)CNC(=O)C2CCCCC2)c1`, the “hERG current change (%, negative = inhibition) at 10uM” value falls from 46.2% to -3.8%.

Going from `Cc1cc2c(NC(=O)CCCC(=O)O)cccc2nn1` to `Cc1ccc(C(=O)CCC(=O)OCC(=O)Nc2ccc3[nH]c(=O)[nH]c3c2)cc1`, the “hERG current change (%, negative = inhibition) at 10uM” value rises from 13.6% to 14%.

First: Cc1cccc2sc(NNC(=O)c3cc(-c4cccs4)nc4ccccc34)nc12
Second: Cc1ccc(C(=O)Nc2cccc(C(F)(F)F)c2)cc1NC(=O)c1cnnc2ccccc12
The “hERG current change (%, negative = inhibition) at 10uM” value of the first is higher: 13.4% for the first, -5.9% for the second.

Going from `CC(=O)NC(NC(=S)Nc1ccc(N=Nc2ccccc2)cc1)C(Cl)(Cl)Cl` (centres unmarked) to `O=C(NCc1ccccc1)c1ccc(Br)o1`, the “hERG current change (%, negative = inhibition) at 10uM” value falls from 19.6% to 8.67%.

Going from `O=C(COc1ccc(Br)cc1)N1CCOCC1` to `CCOC(=O)Nc1ccc2c(c1)N(C(=O)CCN1CCOCC1)c1ccccc1S2.Cl`, the “hERG current change (%, negative = inhibition) at 10uM” value falls from -0.627% to -7%.

First: Cc1cccc(NS(=O)(=O)c2ccc3c(c2)NC(=O)CO3)c1C
Second: Cc1cccc(Nc2ncnc3nc[nH]c23)c1C
The “hERG current change (%, negative = inhibition) at 10uM” value of the first is higher: 3.88% for the first, -12.5% for the second.

Compared with `CC(=O)N(c1ccc2oc(=O)sc2c1)S(=O)(=O)c1cccc2cccnc12`, `COc1ccccc1N(CC(O)Cn1ccnc1C)S(=O)(=O)c1ccc(C)cc1.Cl` (centres unmarked) is lower in “hERG current change (%, negative = inhibition) at 10uM” value: 5.98% for the first, -39.3% for the second.

Compared with `CC1CCCC(C)N1CCCNC(=O)CCn1c(=O)c2cccn2c2cccnc21` (centres unmarked), `CC1CCCC(C)N1CCCNC(=O)Cn1c(=O)c2cccn2c2cccnc21` (centres unmarked) is lower in “hERG current change (%, negative = inhibition) at 10uM” value: 16.7% for the first, 2.77% for the second.

Compared with `Cc1ccc(C)c(N2CCN(CCCNC(=O)Cn3c(=O)c4cccn4c4cccnc43)CC2)c1`, `Cc1ccc(C)c(N2CCN(CCCNC(=O)CCn3c(=O)c4cccn4c4cccnc43)CC2)c1` is lower in “hERG current change (%, negative = inhibition) at 10uM” value: -59.6% for the first, -70% for the second.

First: CCC1CCCCN1CCCNC(=O)Cn1c(=O)c2cccn2c2cccnc21 (centres unmarked)
Second: CC1CCN(C(=O)CN2C(=O)c3cccc4cccc(c34)C2=O)CC1
The “hERG current change (%, negative = inhibition) at 10uM” value of the first is higher: 12.1% for the first, 2.37% for the second.

First: C#CCOCCOCCOCCNc1nc(N2CCN(C(=O)[C@H]([C@@H](C)CC)n3cc([C@@H](N)CO)nn3)CC2)nc(N2CCN(C(=O)[C@H](Cc3ccc(O)cc3)n3cc([C@@H](N)C(C)CC)nn3)CC2)n1.Cl (some centres unmarked)
Second: CC(C)c1cc(C(=O)N2CCCC(C(=O)c3ccc4ccccc4c3)C2)on1 (centres unmarked)
The “hERG current change (%, negative = inhibition) at 10uM” value of the first is higher: 0.411% for the first, -21.8% for the second.

Compared with `CC(C)C[C@H]1CN=C(Nc2ccccc2)N1CC1CCCCC1`, `CC(C)C[C@H]1CN=C(Nc2ccccc2)N1CC1CCCCCC1` is lower in “hERG current change (%, negative = inhibition) at 10uM” value: -45.7% for the first, -60.6% for the second.

Compared with `CC(C)C[C@H]1CN=C(Nc2ccccc2)N1CC1CCCC1`, `CC(C)C[C@H]1CN=C(Nc2ccccc2)N1CC1CCC(C)CC1` (some centres unmarked) is lower in “hERG current change (%, negative = inhibition) at 10uM” value: -24% for the first, -50.3% for the second.

Going from `CC(C)C[C@H]1CN=C(Nc2ccccc2)N1CC1CCC(C(C)(C)C)CC1` (some centres unmarked) to `CC1CCC(CN2C(Nc3ccccc3)=NC[C@@H]2C)CC1` (some centres unmarked), the “hERG current change (%, negative = inhibition) at 10uM” value rises from -78.3% to -9.6%.

Going from `O=C(COc1ccc(-n2cnnn2)cc1)Nc1ccccc1OC(F)F` to `Cc1ccc(C(=O)Nc2cccc(C(F)(F)F)c2)cc1Nc1ccccn1`, the “hERG current change (%, negative = inhibition) at 10uM” value falls from 4.44% to -67.4%.

First: N#Cc1c(N)n(-c2cccc(C(=O)O)c2)c2nc3ccccc3nc12
Second: Cc1ccc(C(=O)Nc2cccc(C(F)(F)F)c2)cc1NC(=O)c1nccnc1N
The “hERG current change (%, negative = inhibition) at 10uM” value of the first is higher: 14.6% for the first, 8.61% for the second.

First: Cc1ccc(NC(=O)Nc2cnccn2)cc1
Second: Cc1ccc(C(=O)Nc2cccc(C(F)(F)F)c2)cc1Nc1cnccn1
The “hERG current change (%, negative = inhibition) at 10uM” value of the first is higher: 5.11% for the first, -38.4% for the second.

Going from `O=C1C2C3C=CC(C2C(=O)N1c1ccc(O)cc1)C1C2C(=O)N(c4ccc(O)cc4)C(=O)C2C31` (centres unmarked) to `Cc1ccc(S(=O)(=O)N2[C@@H](c3ccc(Cl)cc3)C(C(=O)O)=CC[C@H]2c2ccc(Cl)c(Cl)c2)cc1`, the “hERG current change (%, negative = inhibition) at 10uM” value rises from -10.7% to 11.1%.

First: COc1cccc(-c2c(C(=O)N/N=C/c3ccoc3)nnn2-c2nonc2N)c1
Second: COc1cc(NC(=O)c2ccnc(N)c2)cc(C(=O)Nc2cccc(C(F)(F)F)c2)c1
The “hERG current change (%, negative = inhibition) at 10uM” value of the first is higher: -9.92% for the first, -31.3% for the second.

Compared with `CCSc1nnc(NC(=O)CCNS(=O)(=O)c2cc(Br)cnc2N)s1`, `CCCCCc1nnc(NC(=O)C2CCCO2)s1` (centres unmarked) is lower in “hERG current change (%, negative = inhibition) at 10uM” value: 0.00778% for the first, -1.64% for the second.

First: Cc1ccc(NC(=O)c2cccc(C(F)(F)F)c2)cc1NC(=O)c1[nH]cnc1C(N)=O
Second: Cc1ccc(C(=O)Nc2cccc(C(F)(F)F)c2)cc1NC(=O)c1nccn1C
The “hERG current change (%, negative = inhibition) at 10uM” value of the first is lower: -1.07% for the first, 1.96% for the second.

Compared with `COc1cc(NC(=O)c2ccc(N)nc2)cc(C(=O)Nc2cccc(C(F)(F)F)c2)c1`, `COc1cc(NC(=O)c2ccnnc2)cc(C(=O)Nc2cccc(C(F)(F)F)c2)c1` is lower in “hERG current change (%, negative = inhibition) at 10uM” value: -5.66% for the first, -52.8% for the second.

Compared with `Cc1ccc(C(=O)Nc2cccc(C(F)(F)F)c2)cc1Nc1cncnc1.O=C(O)C(F)(F)F`, `Cc1ccc(C(=O)Nc2cccc(C(F)(F)F)c2)cc1NC(=O)c1ccno1` is higher in “hERG current change (%, negative = inhibition) at 10uM” value: -74.3% for the first, -67% for the second.

Compared with `COc1cc(Nc2ccccn2)cc(C(=O)Nc2cccc(C(F)(F)F)c2)c1`, `Cc1ccc(C(=O)Nc2cccc(C(F)(F)F)c2)cc1Nc1ncnc2nc[nH]c12` is lower in “hERG current change (%, negative = inhibition) at 10uM” value: -2.6% for the first, -60.2% for the second.

Compared with `CCSc1nn2c(=O)c3ccccc3nc2s1`, `CCCN(C(=O)c1cnccn1)c1c(N)n(Cc2ccccc2)c(=O)[nH]c1=O` is higher in “hERG current change (%, negative = inhibition) at 10uM” value: -13.2% for the first, 0.0848% for the second.

Going from `COc1cccc(-c2cc(=O)[nH][nH]2)c1` to `COc1ccccc1C(=O)C1CCCN(C(=O)c2cc(C(C)C)no2)C1` (centres unmarked), the “hERG current change (%, negative = inhibition) at 10uM” value falls from 18% to -5.26%.

Compared with `CCCCN(CC)CCNC(=O)c1nn(-c2ccc(OC)cc2)c(=O)c2c1c1ccccc1n2C`, `CCCCSc1nc(C)cc(NC(=S)Nc2ccc(OC)cc2)n1` is lower in “hERG current change (%, negative = inhibition) at 10uM” value: 0.748% for the first, -25.4% for the second.

First: CN1CCN(c2nc3c(c(=O)n(C)c(=O)n3C)n2Cc2ccccc2F)CC1
Second: CSc1ccccc1C(=O)C1CCCN(C(=O)c2cc(C(C)C)no2)C1 (centres unmarked)
The “hERG current change (%, negative = inhibition) at 10uM” value of the first is higher: -4.91% for the first, -69.6% for the second.

Compared with `COc1ccc(C(=O)C2CCCN(C(=O)c3cc(C(C)C)no3)C2)cc1F` (centres unmarked), `COc1ccc(C(=O)C2CCCN(C(=O)c3cc(C)on3)C2)cc1F` (centres unmarked) is higher in “hERG current change (%, negative = inhibition) at 10uM” value: -56.9% for the first, -6.98% for the second.

With `Cc1cc(Cl)ccc1C(=O)C1CCCN(C(=O)c2cc(C(C)C)no2)C1` (centres unmarked) the “hERG current change (%, negative = inhibition) at 10uM” value was -22.7%.
